# According to the supplement of paper PMC4466140:
# B1: unnamed (peptide)
# chain: KNPRRQLQIPRQQPS
# Key:
# Assay in all cases: SPOT peptide array binding signal intensity (averaged, normalized) (arbitrary units (background-subtracted, floor 0; scale differs between SH3 domains)); higher = stronger binding of the SH3 domain to the peptide
# AgAbp1 = target: AgAbp1
# Method in brief: (§1)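 Peptides were synthetic 15-mers on cellulose membranes, with every cysteine replaced by serine. They were incubated overnight at 4°C with GST-SH3 domains from four yeast species at 10 μg/ml in TBS-based blocking buffer. Binding signal, the replicate-averaged normalized and background-subtracted spot intensity, is in arbitrary units that differ between domains.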
# AgBbc1 = target: AgBbc1
# Method in brief: as §1
# AgBem1-D1 = target: AgBem1-D1
# Method in brief: as §1
# AgBzz1-D1 = target: AgBzz1-D1
# Method in brief: as §1
# AgBzz1-D2 = target: AgBzz1-D2
# Method in brief: as §1
# AgCyk3 = target: AgCyk3
# Method in brief: as §1
# AgFus1 = target: AgFus1
# Method in brief: as §1
# AgHof1 = target: AgHof1
# Method in brief: as §1
# AgHse1 = target: AgHse1
# Method in brief: as §1
# AgLsb1 = target: AgLsb1
# Method in brief: as §1
# AgLsb4 = target: AgLsb4
# Method in brief: as §1
# AgMyo5 = target: AgMyo5
# Method in brief: as §1
# AgNbp2 = target: AgNbp2
# Method in brief: as §1
# AgRvs167 = target: AgRvs167
# Method in brief: as §1
# AgSho1 = target: AgSho1
# Method in brief: as §1
# AgSla1-D1-D2 = target: AgSla1-D1-D2
# Method in brief: as §1
# AgSla1-D3 = target: AgSla1-D3
# Method in brief: as §1
# CaAbp1-D1 = target: CaAbp1-D1
# Method in brief: as §1
# CaAbp1-D2 = target: CaAbp1-D2
# Method in brief: as §1
# CaBbc1 = target: CaBbc1
# Method in brief: as §1
# CaBem1-D1 = target: CaBem1-D1
# Method in brief: as §1
# CaBzz1-D1 = target: CaBzz1-D1
# Method in brief: as §1
# CaBzz1-D2 = target: CaBzz1-D2
# Method in brief: as §1
# CaCyk3 = target: CaCyk3
# Method in brief: as §1
# CaFus1 = target: CaFus1
# Method in brief: as §1
# CaHof1 = target: CaHof1
# Method in brief: as §1
# CaHse1 = target: CaHse1
# Method in brief: as §1
# CaLsb1 = target: CaLsb1
# Method in brief: as §1
# CaLsb4 = target: CaLsb4
# Method in brief: as §1
# CaMyo5 = target: CaMyo5
# Method in brief: as §1
# CaNbp2 = target: CaNbp2
# Method in brief: as §1
# CaRvs167 = target: CaRvs167
# Method in brief: as §1
# CaRvs167-3 = target: CaRvs167-3
# Method in brief: as §1
# CaSho1 = target: CaSho1
# Method in brief: as §1
# CaSla1-D1-D2 = target: CaSla1-D1-D2
# Method in brief: as §1
# CaSla1-D3 = target: CaSla1-D3
# Method in brief: as §1
# ScAbp1 = target: ScAbp1
# Method in brief: as §1
# ScBbc1 = target: ScBbc1
# Method in brief: as §1
# ScBem1-D1 = target: ScBem1-D1
# Method in brief: as §1
# ScBzz1-D1 = target: ScBzz1-D1
# Method in brief: as §1
# ScBzz1-D2 = target: ScBzz1-D2
# Method in brief: as §1
# ScCyk3 = target: ScCyk3
# Method in brief: as §1
# ScFus1 = target: ScFus1
# Method in brief: as §1
# ScHof1 = target: ScHof1
# Method in brief: as §1
# ScHse1 = target: ScHse1
# Method in brief: as §1
# ScLsb1 = target: ScLsb1
# Method in brief: as §1
# ScLsb2 = target: ScLsb2
# Method in brief: as §1
# ScLsb3 = target: ScLsb3
# Method in brief: as §1
# ScLsb4 = target: ScLsb4
# Method in brief: as §1
# ScMyo3 = target: ScMyo3
# Method in brief: as §1
# ScMyo5 = target: ScMyo5
# Method in brief: as §1
# ScNbp2 = target: ScNbp2
# Method in brief: as §1
# ScPex13 = target: ScPex13
# Method in brief: as §1
# ScRvs167 = target: ScRvs167
# Method in brief: as §1
# ScSho1 = target: ScSho1
# Method in brief: as §1
# ScSla1-D1-D2 = target: ScSla1-D1-D2
# Method in brief: as §1
# ScSla1-D3 = target: ScSla1-D3
# Method in brief: as §1
# SpAbp1-D1 = target: SpAbp1-D1
# Method in brief: as §1
# SpBbc1 = target: SpBbc1
# Method in brief: as §1
# SpBzz1-D1 = target: SpBzz1-D1
# Method in brief: as §1
# SpBzz1-D2 = target: SpBzz1-D2
# Method in brief: as §1
# SpCyk3 = target: SpCyk3
# Method in brief: as §1
# SpHof1 = target: SpHof1
# Method in brief: as §1
# SpHof1-2 = target: SpHof1-2
# Method in brief: as §1
# SpHof1-3 = target: SpHof1-3
# Method in brief: as §1
# SpHse1 = target: SpHse1
# Method in brief: as §1
# SpLsb1 = target: SpLsb1
# Method in brief: as §1
# SpLsb4 = target: SpLsb4
# Method in brief: as §1
# SpMyo1 = target: SpMyo1
# Method in brief: as §1
# SpNbp2 = target: SpNbp2
# Method in brief: as §1
# SpPex13 = target: SpPex13
# Method in brief: as §1
# SpRvs167 = target: SpRvs167
# Method in brief: as §1
# SpSla1-D1-D2 = target: SpSla1-D1-D2
# Method in brief: as §1
# SpSla1-D3 = target: SpSla1-D3
# Method in brief: as §1
binder,measurement,setting,value
B1,SPOT peptide array binding signal intensity,AgAbp1,242
same,SPOT peptide array binding signal intensity,AgBbc1,60.8
same,SPOT peptide array binding signal intensity,AgBem1-D1,73
same,SPOT peptide array binding signal intensity,AgBzz1-D1,77
same,SPOT peptide array binding signal intensity,AgBzz1-D2,44
same,SPOT peptide array binding signal intensity,AgCyk3,≤ 0
same,SPOT peptide array binding signal intensity,AgFus1,9.5
same,SPOT peptide array binding signal intensity,AgHof1,55.8
same,SPOT peptide array binding signal intensity,AgHse1,142
same,SPOT peptide array binding signal intensity,AgLsb1,100
same,SPOT peptide array binding signal intensity,AgLsb4,25
same,SPOT peptide array binding signal intensity,AgMyo5,7
same,SPOT peptide array binding signal intensity,AgNbp2,16.5
same,SPOT peptide array binding signal intensity,AgRvs167,2.67
same,SPOT peptide array binding signal intensity,AgSho1,≤ 0
same,SPOT peptide array binding signal intensity,AgSla1-D1-D2,44
same,SPOT peptide array binding signal intensity,AgSla1-D3,2.5
same,SPOT peptide array binding signal intensity,CaAbp1-D1,728
same,SPOT peptide array binding signal intensity,CaAbp1-D2,464
same,SPOT peptide array binding signal intensity,CaBbc1,218
same,SPOT peptide array binding signal intensity,CaBem1-D1,73
same,SPOT peptide array binding signal intensity,CaBzz1-D1,84
same,SPOT peptide array binding signal intensity,CaBzz1-D2,42
same,SPOT peptide array binding signal intensity,CaCyk3,7
same,SPOT peptide array binding signal intensity,CaFus1,208
same,SPOT peptide array binding signal intensity,CaHof1,≤ 0
same,SPOT peptide array binding signal intensity,CaHse1,1
same,SPOT peptide array binding signal intensity,CaLsb1,0.5
same,SPOT peptide array binding signal intensity,CaLsb4,51.5
same,SPOT peptide array binding signal intensity,CaMyo5,5
same,SPOT peptide array binding signal intensity,CaNbp2,333
same,SPOT peptide array binding signal intensity,CaRvs167,12
same,SPOT peptide array binding signal intensity,CaRvs167-3,11.8
same,SPOT peptide array binding signal intensity,CaSho1,47.5
same,SPOT peptide array binding signal intensity,CaSla1-D1-D2,148
same,SPOT peptide array binding signal intensity,CaSla1-D3,1.25
same,SPOT peptide array binding signal intensity,ScAbp1,146
same,SPOT peptide array binding signal intensity,ScBbc1,7.25
same,SPOT peptide array binding signal intensity,ScBem1-D1,29
same,SPOT peptide array binding signal intensity,ScBzz1-D1,47.5
same,SPOT peptide array binding signal intensity,ScBzz1-D2,8
same,SPOT peptide array binding signal intensity,ScCyk3,15
same,SPOT peptide array binding signal intensity,ScFus1,98
same,SPOT peptide array binding signal intensity,ScHof1,0.75
same,SPOT peptide array binding signal intensity,ScHse1,527
same,SPOT peptide array binding signal intensity,ScLsb1,162
same,SPOT peptide array binding signal intensity,ScLsb2,2
same,SPOT peptide array binding signal intensity,ScLsb3,132
same,SPOT peptide array binding signal intensity,ScLsb4,12
same,SPOT peptide array binding signal intensity,ScMyo3,2
same,SPOT peptide array binding signal intensity,ScMyo5,1
same,SPOT peptide array binding signal intensity,ScNbp2,173
same,SPOT peptide array binding signal intensity,ScPex13,≤ 0
same,SPOT peptide array binding signal intensity,ScRvs167,13.5
same,SPOT peptide array binding signal intensity,ScSho1,95
same,SPOT peptide array binding signal intensity,ScSla1-D1-D2,442
same,SPOT peptide array binding signal intensity,ScSla1-D3,21
same,SPOT peptide array binding signal intensity,SpAbp1-D1,306
same,SPOT peptide array binding signal intensity,SpBbc1,1
same,SPOT peptide array binding signal intensity,SpBzz1-D1,240
same,SPOT peptide array binding signal intensity,SpBzz1-D2,0.5
same,SPOT peptide array binding signal intensity,SpCyk3,1
same,SPOT peptide array binding signal intensity,SpHof1,126
same,SPOT peptide array binding signal intensity,SpHof1-2,11.5
same,SPOT peptide array binding signal intensity,SpHof1-3,266
same,SPOT peptide array binding signal intensity,SpHse1,260
same,SPOT peptide array binding signal intensity,SpLsb1,54.2
same,SPOT peptide array binding signal intensity,SpLsb4,129
same,SPOT peptide array binding signal intensity,SpMyo1,2
same,SPOT peptide array binding signal intensity,SpNbp2,53
same,SPOT peptide array binding signal intensity,SpPex13,5
same,SPOT peptide array binding signal intensity,SpRvs167,16.7
same,SPOT peptide array binding signal intensity,SpSla1-D1-D2,3.5
same,SPOT peptide array binding signal intensity,SpSla1-D3,2
